TDP1 cell CPT: growth inhibition of DT40 Tdp1-/-;hTDP1 cells with camptothecin (screen for TDP1 inhibitors); chicken DT40 Tdp1-/-;hTDP1 cells + 20 nM CPT, ATP luminescence, 48 h; Potency, µM (series often up to 46.2 µM), inactives show top-dose activity change, negative = growth inhibition, most hits filed as inhibitors; actives 12% (n = 420,000); note: % is set by controls: 0 for no effect and ±100 for the full control effect; nearly all actives have a fitted effect of over 55% in size
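Chicken DT40 Tdp1-/- cells complemented with human TDP1, 400 cells/well, exposed to compounds plus 20 nM camptothecin for at least 48 h at 37 C; viability read as ATP content by CellTiter-Glo luminescence.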
HepG2 tox: HepG2 cytotoxicity, counter-screen for TGF-b inhibitors; HepG2 CAGA-GFP viability, ATP luminescence, 18 h; actives 0.76% (n = 410,000); Potency, µM (top dose mostly 46.1 µM), for the others: top-dose activity change, negative = cytotoxicity, usual class: cytotoxic
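CellTiter-Glo luminescence gave cytotoxicity after 18 hours at 37 degrees C. The cells were HepG2 CAGA-GFP in 1% FBS DMEM, stimulated with 500 pg/mL TGF-beta after compound addition. %Activity was normalised to no-cell wells (complete cell-killing) and DMSO (no toxicity), and curves were fitted and classified.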
HT1080 IDH1KD tx: HT-1080 IDH1 knockdown cell toxicity (counter line). HT-1080 IDH1 knockdown viability, ATP luminescence, 48 h. Potency, µM (doses to about 46.1 µM), without a hit: at the highest dose activity, negative = toxicity, most hits filed as cytotoxic. actives 2% (n = 360,000). AID 686971;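 note: 0% = DMSO wells and -100% = cell-free medium wells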
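Knockdown cells (IDH1KD HT-1080) received compounds 2 h after plating at 750 cells/well and were kept 48 h at 37 °C in 5% FBS RPMI. A CellTiter-Glo luminescence read gave % activity for curve fitting.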
HT1080-NT tox: kills 2HG-producing HT-1080-NT fibrosarcoma cells | HT-1080-NT fibrosarcoma viability, CellTiter-Glo ATP luminescence, 48 h | Potency, µM (top dose mostly 46.1 µM), inactives show at the highest dose activity, negative = less viability, most hits filed as cytotoxic | actives 1.6% (n = 360,000) | AID 686970;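 note: NT is the 2HG producing partner of a matched IDH1 knockdown line; 0% = DMSO-treated cells and -100% = media-only wells without cells; nearly all actives have a fitted effect of over 55% in size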
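Fibrosarcoma NT cells, 750 per well in 5% FBS RPMI, were exposed to compound for 48 hours. Viability: CellTiter-Glo luminescence.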
TDP1 cell noCPT: qHTS for Inhibitors of human tyrosyl-DNA phosphodiesterase 1 (TDP1): qHTS in cells in absence of CPT | DT40 Tdp1-/- hTDP1 cells, no CPT, ATP luminescence, 48 h | Potency, µM (titrated, usually from 46.2 µM), for inactives: at the top dose activity change, negative = growth inhibition, actives largely listed as inhibitors | actives 15% (n = 420,000) | AID 686978, 2013; note: % is set by controls: 0 for no effect and ±100 for the full control effect; nearly all actives have a fitted effect of over 55% in size
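Growth kinetics read by CellTiter-Glo luminescence after ≥48 hr at 37 °C. Cells: DT40 Tdp1-/- stably carrying human TDP1, 400 per well, compound exposure in the absence of CPT (DMSO vehicle).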
TGFb inhibitor: inhibitors of TGF-b signaling. HepG2 CAGA-GFP TGF-b/SMAD3 reporter, GFP fluorescence, 18 h; TGF-beta stimulated, 500 pg/mL final. Potency, µM (doses to about 46.1 µM), for the others: at the top dose activity, negative = inhibition, usual class: inhibitors. actives 1.2% (n = 410,000). AID 588855; note: % is set by controls: 0 for no effect and ±100 for the full control effect; nearly all actives have a fitted effect of over 65% in size
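HEPG2 CAGA-GFP cells (1000/well, DMEM with 1% FBS) were pre-incubated 2 h at 37 degrees C, given compound by pin tool, then stimulated with TGF-beta at 500 pg/mL final for 18 h before per-cell GFP fluorescence imaging.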
Numbers without * were called inactive; [ ] = another dose, or the depositor's remark. The list is not random: actives were taken first. Their share in the collection is about 17%. Calls come from the whole dose curve; as a rule, active = well fitted curve in the direction sought with a large enough effect; inconclusive = small, poorly fitted or top-dose-only effect, or another doubt; inactive = no such curve, though single readings can be large; an effect the other way counts as inactive or inconclusive. Potency is the fitted concentration of half-maximal effect.

`Cc1ccc(Cl)cc1-n1nnc(-c2nc(-c3ccc4c(c3)OCO4)no2)c1C` gave TDP1 cell CPT inconclusive, HepG2 tox 10%, TDP1 cell noCPT 21µM* and TGFb inhibitor 0%.
Screening CC1(C(=O)Nc2ccc(F)cc2F)CCN1C(=O)CCC1CCCC1 (stereo not drawn) returned TDP1 cell CPT inconclusive, HepG2 tox -10%, HT1080 IDH1KD tx 2%, HT1080-NT tox inconclusive, TDP1 cell noCPT 23µM* and TGFb inhibitor -25%.
Screening CCCOC(=O)CSC1=C(C#N)C(c2ccc3c(c2)OCO3)CC(=O)N1 (stereo not drawn) returned TDP1 cell CPT 18µM*, HepG2 tox -19%, HT1080 IDH1KD tx inconclusive, HT1080-NT tox inconclusive, TDP1 cell noCPT 23µM* and TGFb inhibitor -2%.
Screening O=[N+]([O-])c1cc(Cl)cc(/C=N/NC(=S)Nc2ccc(S(=O)(=O)N3CCOCC3)cc2)c1O returned TDP1 cell CPT inconclusive, HepG2 tox -8%, HT1080 IDH1KD tx 3.7µM*, HT1080-NT tox inconclusive, TDP1 cell noCPT inconclusive and TGFb inhibitor -18%.
For CCOC(=O)c1c(C)c(C(=O)Nc2ccc(N(C)C)cc2)c(C)n1CC the results were TDP1 cell CPT 7.3µM*, HepG2 tox 2%, HT1080 IDH1KD tx 7.1µM*, HT1080-NT tox 8.9µM*, TDP1 cell noCPT 4.6µM* and TGFb inhibitor -19%.
`Cc1ccc(C)c(NC(=S)NCCc2ccc(F)cc2)c1` gave TDP1 cell CPT inconclusive, HepG2 tox -36%, HT1080 IDH1KD tx -1%, HT1080-NT tox -2%, TDP1 cell noCPT inconclusive and TGFb inhibitor inconclusive.
Screening Cc1ccc(CN(C(=O)COc2cccc([N+](=O)[O-])c2)c2ccccn2)o1 returned TDP1 cell CPT inconclusive, HepG2 tox -16%, TDP1 cell noCPT inconclusive and TGFb inhibitor -2%.
`O=C(CCn1cnc2ccccc21)N/N=C/C=C/c1ccccc1` gave TDP1 cell CPT 12%, HepG2 tox -17%, HT1080 IDH1KD tx 0%, HT1080-NT tox 6%, TDP1 cell noCPT -1% and TGFb inhibitor 1%.
CC(CN1CCCCC1)NC(=O)c1cccs1 (stereo not drawn) was read as TDP1 cell CPT 0%, HepG2 tox 7%, HT1080 IDH1KD tx -1%, HT1080-NT tox -1%, TDP1 cell noCPT -5% and TGFb inhibitor -20%.
`CCc1nc2ccc(C(=O)NCCCN(C)C)cn2c1N(CC)CCOC` gave TDP1 cell CPT 2%, HepG2 tox 0%, HT1080 IDH1KD tx 11%, HT1080-NT tox 7%, TDP1 cell noCPT 2% and TGFb inhibitor 37%.
For COc1ccc(S(=O)(=O)N2CCC(C(=O)Nc3ccc(S(=O)(=O)N4CCCC4)cc3)CC2)cc1OC the results were TDP1 cell CPT inconclusive, HepG2 tox 1%, HT1080 IDH1KD tx -6%, HT1080-NT tox -12%, TDP1 cell noCPT 29µM* and TGFb inhibitor -1%.
Screening COc1ccccc1N1CCN(c2ccc3cc(S(=O)(=O)N4CCCCC4)ccc3n2)CC1 returned TDP1 cell CPT 13µM*, HepG2 tox 2%, HT1080 IDH1KD tx -19%, HT1080-NT tox -18%, TDP1 cell noCPT 7.3µM* and TGFb inhibitor -12%.
For Nc1ccc(S(=O)(=O)Nc2ccccc2)cc1 the results were TDP1 cell CPT 5% and TDP1 cell noCPT -4%.
O=C(NNC(=O)c1cc2ccccc2oc1=O)c1ccccc1[N+](=O)[O-] was read as TDP1 cell CPT -16%, HepG2 tox 2%, HT1080 IDH1KD tx 11%, HT1080-NT tox 15%, TDP1 cell noCPT 18% and TGFb inhibitor -12%.
Screening CCOc1ccc(S(=O)(=O)N2CCN(c3ccccc3OC)CC2)c2cccnc12 returned TDP1 cell CPT inconclusive, HepG2 tox 2%, HT1080 IDH1KD tx -18%, HT1080-NT tox -7%, TDP1 cell noCPT 23µM* and TGFb inhibitor -10%.
Screening O=C(NC1CCCCC1)N(CCN1CCOCC1)Cc1cc2cc3c(cc2[nH]c1=O)OCCO3 returned TDP1 cell CPT 13µM*, HepG2 tox -15%, HT1080 IDH1KD tx -10%, HT1080-NT tox -21%, TDP1 cell noCPT inconclusive and TGFb inhibitor -1%.
Screening COc1ccc(CCNC(=O)c2c(C)nc3ccccn23)cc1OC returned TDP1 cell CPT -19%, HepG2 tox -7%, HT1080 IDH1KD tx -5%, HT1080-NT tox -1%, TDP1 cell noCPT -9% and TGFb inhibitor -3%.
Cc1cc2nc(C)n(CCCNC(=O)Nc3cccc4ccccc34)c2cc1C was read as TDP1 cell CPT 23µM*, HepG2 tox -29%, HT1080 IDH1KD tx -19%, HT1080-NT tox -4%, TDP1 cell noCPT 15µM* and TGFb inhibitor -7%.
`CN1CCN(C(=S)NC(=O)c2ccc(C(C)(C)C)cc2)CC1` gave TDP1 cell CPT inconclusive, HepG2 tox -14%, HT1080 IDH1KD tx -12%, HT1080-NT tox -12%, TDP1 cell noCPT inconclusive and TGFb inhibitor -16%.
For COc1ccc(N2CCN(C(=O)c3ccc(COc4ccc([N+](=O)[O-])cc4)o3)CC2)cc1 the results were TDP1 cell CPT 10µM*, HepG2 tox 22%, HT1080 IDH1KD tx -14%, HT1080-NT tox -2%, TDP1 cell noCPT 10µM* and TGFb inhibitor -9%.
Screening CCOc1ccc(NC(=O)COc2nsnc2N2CCOCC2)cc1 returned TDP1 cell CPT 16µM*, HepG2 tox 0%, HT1080 IDH1KD tx 10%, HT1080-NT tox 8%, TDP1 cell noCPT 13µM* and TGFb inhibitor -11%.
`C[C@@H]1CN([C@H](C)CO)C(=O)CCCn2nncc2CO[C@H]1CN(C)Cc1ccccc1C(F)(F)F` gave TDP1 cell CPT 15µM*, HepG2 tox -33%, HT1080 IDH1KD tx 5%, HT1080-NT tox 6%, TDP1 cell noCPT 21µM* and TGFb inhibitor -22%.
Screening CC1=C(C(=O)N(C)C)CC(CC(=O)NCCCCc2ccccc2)C(=O)N1Cc1ccc(F)cc1 (stereo not drawn) returned TDP1 cell CPT -34%, HepG2 tox -17%, HT1080 IDH1KD tx -5%, HT1080-NT tox -4%, TDP1 cell noCPT inconclusive and TGFb inhibitor -24%.
CC1=Nc2cc(C(=O)NCCc3ccc(Cl)cc3)ccc2Sc2ccc(C)cc21 was read as TDP1 cell CPT 6.5µM*, HepG2 tox -17%, TDP1 cell noCPT 6.5µM* and TGFb inhibitor 8.9µM*.

Compound activity (PubChem BioAssay)
